Assay outcomes (PubChem)
DT40 TDP1 no CPT: qHTS for Inhibitors of human tyrosyl-DNA phosphodiesterase 1 (TDP1): qHTS in cells in absence of CPT; DT40 Tdp1-/- hTDP1 cells, no CPT, ATP luminescence, 48 h; Potency, µM (top dose mostly 46.2 µM), for the others: top-dose activity change, negative = growth inhibition, actives largely listed as inhibitors; 15% of 420,000 active; note: potency is the fitted concentration of half-maximal effect; nearly all actives have a fitted effect of over 55% in size
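Growth of hTDP1-complemented DT40 Tdp1-knockout cells is measured by ATP luminescence after at least 48 hr compound exposure at 37 °C, with DMSO substituting for the 20 nM CPT used in the parallel screen.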
HT1080 IDH1KD tx: kills HT-1080 cells with IDH1 knockdown; 2% of 360,000 active; HT-1080 IDH1 knockdown viability, ATP luminescence, 48 h; Potency, µM (titrated, usually from 46.1 µM), without a hit: at the top dose activity, negative = toxicity, most hits filed as cytotoxic;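 note: potency is the fitted concentration of half-maximal effect; 0% = DMSO wells and -100% = cell-free medium wells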
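Luminescent ATP read-out (CellTiter-Glo, 10 min at room temperature) after 48 h compound exposure at 37 °C gave viability of IDH1-knockdown HT-1080 cells. Activity was normalised to DMSO and cell-free wells, then fitted as concentration-response curves.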
ELG1 repair inh: ELG1-dependent DNA repair inhibition | HEK293T ELG1-luciferase reporter, luminescence, 16 h; DNA damage induced by 5-fluorouridine | Potency, µM (top dose mostly 46.1 µM), for the others: at the top dose activity change, negative = inhibition, hits mostly inhibitors | 2.3% of 330,000 active | AID 504467; note: potency is the fitted concentration of half-maximal effect; nearly all actives have a fitted effect of over 55% in size
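Luminescence from the luciferase reporter, measured 30 min after ONE-Glo reagent at room temperature, was the read-out. Beforehand, 2,000 cells per well were exposed for 16 hr at 37 °C to 5-fluorouridine together with compound or vehicle.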
HT1080-NT tox: kills 2HG-producing HT-1080-NT fibrosarcoma cells. Potency, µM (top dose mostly 46.1 µM), for inactives: at the top dose activity, negative = less viability, usual class: cytotoxic. 1.6% of 360,000 active. HT-1080-NT fibrosarcoma viability, CellTiter-Glo ATP luminescence, 48 h. AID 686970;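 note: NT is the 2HG producing partner of a matched IDH1 knockdown line; potency is the fitted concentration of half-maximal effect; 0% = DMSO-treated cells and -100% = media-only wells without cells; nearly all actives have a fitted effect of over 55% in size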
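HT-1080-NT fibrosarcoma cells (2HG-overproducing), 750 cells/well in RPMI with 5% FBS, dosed after 2 h and incubated 48 h at 37C. CellTiter-Glo luminescence normalized to DMSO and no-cell wells; concentration-response curves fitted and classed.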
IL-1B inflam inh: inhibitors of inflammasome signaling (IL-1 beta secretion); activity change, % at 57.5 µM; THP-1 LPS/ATP IL-1B secretion, AlphaLISA, 16 h; active compounds read low; 4.7% of 360,000 active; in the data active = activity change below about -50%; inconclusive = mostly about -30% to -49%
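THP-1 cells pretreated 1 hr with compounds (up to 57.5 uM final), then stimulated with LPS (250 ng/mL final) plus ATP (1.25 mM final); secreted IL-1B measured by AlphaLISA after 16 hr, decreased signal indicating inhibition.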
TDP1 cell CPT: DT40-hTDP1 cell growth loss with CPT | chicken DT40 Tdp1-/-;hTDP1 cells + 20 nM CPT, ATP luminescence, 48 h | Potency, µM (highest dose often 46.2 µM), for the others: at the highest dose activity change, negative = growth inhibition, hits mostly inhibitors | 12% of 420,000 active | AID 686979; note: potency is the fitted concentration of half-maximal effect; nearly all actives have a fitted effect of over 55% in size
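Chicken DT40 Tdp1-/- cells stably complemented with human TDP1 were seeded at 400 cells/well in medium containing 20 nM camptothecin, exposed to pin-transferred compounds, and grown at 37 °C for at least 48 hr. Viability was read as ATP luminescence.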
An asterisk follows results filed as active; ? = inconclusive; · = no result shown; [ ] = dose if it differs, or a comment. Most compounds without a hit are left out; they make up all but 19% or so of the library. Unless noted, calls come from the whole dose curve; as a rule, active = well fitted curve in the direction sought with a large enough effect; inconclusive = small, poorly fitted or top-dose-only effect, or another doubt; inactive = no such curve, though single readings can be large; an effect the other way counts as inactive or inconclusive. Unless noted, % is set by controls: 0 for no effect and ±100 for the full control effect.

SMILES	DT40 TDP1 no CPT	HT1080 IDH1KD tx	ELG1 repair inh	HT1080-NT tox	IL-1B inflam inh	TDP1 cell CPT
N#C/C(=C\c1ccccc1OCC(=O)O)c1nc2ccccc2[nH]1	34%	9%	-2%	6%	0	-13%
CN(C)S(=O)(=O)c1cccc(NC(=O)C2CCCN(C(=O)c3ccc(Cl)cc3)C2)c1 (stereo not drawn)	15µM*	4%	·	5%	35	?
CC1CCCC(NC(=O)C2N(CCCN3CCCC3)C(=O)C3C(C(=O)Nc4cccc(Cl)c4)C4C=CC32O4)C1C (stereo not drawn)	?	-29%	11%	-22%	-57*	-2%
Cc1cccc(NC(=O)COC(=O)CCc2c[nH]c3ccccc23)c1C	?	4%	5%	-6%[9.24 µM]	-4	?
COc1ccc(C(=O)NCC2Cc3cccc(-c4cncnc4)c3O2)c(OC)c1OC (stereo not drawn)	?	·	·	·	·	-10%[9.04 µM]
COC(=O)c1ccc2nc(-c3ccc(C)cc3)c(Cc3ccsc3)n2c1	21µM*	-6%	·	1%	46	18µM*
COCCSc1ccccc1C(=O)Nc1cc([N+](=O)[O-])ccc1OC	?	-3%	-5%	0%	-15	-1%
Cc1cc(Nc2ccc(C)c(C)c2)n2cnnc2n1	-21%	·	·	·	·	0%
COc1ccc(C(=O)Nc2ccccc2[N+](=O)[O-])cc1S(=O)(=O)N1CCOCC1	?	-8%	?	-1%	-62*	-2%
CC1CC(C)CN(C(=O)Cn2ncc3c([nH]c4ccccc43)c2=O)C1 (stereo not drawn)	?	-15%	-4%	3%	27	?
Cc1sc2ncnc(N3CCC(C(=O)Nc4cc(S(C)(=O)=O)ccc4Cl)CC3)c2c1C	18µM*	-11%	?	-14%	?	13µM*
O=C(C1CCCCC1)N(Cc1cccnc1)c1nc2c(F)cc(F)cc2s1	15µM*	·	·	·	·	21µM*
Cc1ccccc1Cn1c2ccccc2c2cnn(CC(=O)N3CCC(C)CC3)c(=O)c21	15µM*	·	·	·	·	21µM*
O=C1N(Cc2cccc(Cl)c2)C[C@@H]2C[C@@H](c3cccc4cccnc34)N3CCC[C@@]123	?	?	15%	?	-28	?
COc1ccc(N(C)C(=O)c2cc3c(Cl)nc4ccccc4c3s2)cc1	21µM*	-4%	?	-21%	-68*	?
Cc1ccc(C)c(N2CCN(C(=O)c3ccc4c(c3)N(Cc3ccc(F)cc3)C(=O)c3ccccc3S4=O)CC2)c1 (stereo not drawn)	10µM*	·	·	·	·	18µM*
Cc1ccc2nc(/C(C#N)=C/c3ccc(-c4ccccc4C(=O)O)o3)[nH]c2c1	4%	24%	-2%	-1%	-8	-2%
COc1ccc(NC(=O)C2CCN(c3nc4ccccc4nc3C(F)(F)F)CC2)cc1	-19%	·	·	·	·	-22%
Cc1ccccc1/C=N/n1c(-c2cc(-c3ccccc3)n[nH]2)n[nH]c1=S	16µM*	-3%	7%	-2%	1	?
CCn1ccnc1CN(C)Cc1cn[nH]c1-c1ccc(OC)c(F)c1	?	-7%	?	0%	-9	-2%
CCCCOC(=O)c1c(C)oc2ccc(NS(=O)(=O)c3ccc4c5c(cccc35)C(=O)N4)cc12	18µM*	-1%	?	-18%	-28	?
COc1ccc(N2CCN(C(=O)c3ccccc3F)CC2)c([N+](=O)[O-])c1	?	3%	-3%	7%	?	?
CCC1CN(C(=O)Nc2cc(C)ccc2OC)c2cc(Cl)ccc2O1 (stereo not drawn)	-53%	·	·	·	·	?
O=C(Nc1cccc(Cl)c1)C1C2CCC3C(CCC21)C3(Cl)Cl (stereo not drawn)	16µM*	?	26µM*	?	-72*	?
Cc1ccc(NC(=O)CN2CCN(C3CCCCC3)C(=O)C2=O)cc1	-17%	·	·	·	·	-27%
SMILES	DT40 TDP1 no CPT	HT1080 IDH1KD tx	ELG1 repair inh	HT1080-NT tox	IL-1B inflam inh	TDP1 cell CPT
O=C(NC1CC2CCCC(C1)N2C(=O)Nc1ccccc1Cl)C1CC1 (stereo not drawn)	1%	7%	10%	14%	11	4%
CCOC(=O)C1=C(N)n2c(s/c(=C\c3cccnc3)c2=O)=C(C#N)C1c1cccnc1 (stereo not drawn)	16%	3%	·	-2%	3	11%
O=S(=O)(NCc1ccncc1)c1ccccc1	8.2µM*	-13%	?	2%	37	23µM*
N#C/C(=C(/O)COc1ccc(Cl)cc1)c1nc2ccccc2s1	9.2µM*	-6%	?	-9%	19	?
CCOC(=O)[C@H]1[C@H]2COc3ccc(Br)cc3[C@@H]2N2C(=O)c3cc(Br)ccc3NC(=O)[C@@]12C	18µM*	-17%	-24%	-9%	-14	?
CN1CCN(Cc2cccc(Oc3ccc(Cl)cc3)c2)CC1	?	-15%	?	?	?	29µM*
COc1ccc2sc(N(CCCN(C)C)C(=O)c3ccc(S(=O)(=O)N4CCCc5ccccc54)cc3)nc2c1	16µM*	-24%	?	-10%	-83*	?
NCCCCCCNS(=O)(=O)c1cccc2ccccc12	14µM*	·	·	·	·	16µM*
COc1ccc(S(=O)(=O)N(Cc2nc(-c3ccc(C)cc3)no2)C2CCCCC2)cc1	7.3µM*	·	·	·	·	8.2µM*
COc1ccc(N(Cc2ccccc2)C(=O)c2nc(S(C)(=O)=O)ncc2Cl)cc1	0.46µM*	·	·	·	·	0.73µM*
